Source: the supplement of paper PMC3545927
The list shows a part of the results. The true hit rate is not given.

Molecular target: furin, P09958
Experiment: furin cleavage Z-score vs untreated control; higher = more cleavage, active = 3.5 or more, inactive = 1 or less, 8 variable residues between constant flanks
Procedure, shortened: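 Purified furin digested bead-held 8-mer peptide–cDNA fusions at 1:10 enzyme:substrate in 0.01 ml of 50 mM HEPES pH 7.5 with CaCl2 and NaCl for 7.5, 15 or 30 min. The cleavage Z-score compares sequencing counts of released DNA with furin-free reactions on a log scale, with lowess adjustment and median absolute deviation scaling.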

Sequence of furin, P09958 (P09958 whole entry): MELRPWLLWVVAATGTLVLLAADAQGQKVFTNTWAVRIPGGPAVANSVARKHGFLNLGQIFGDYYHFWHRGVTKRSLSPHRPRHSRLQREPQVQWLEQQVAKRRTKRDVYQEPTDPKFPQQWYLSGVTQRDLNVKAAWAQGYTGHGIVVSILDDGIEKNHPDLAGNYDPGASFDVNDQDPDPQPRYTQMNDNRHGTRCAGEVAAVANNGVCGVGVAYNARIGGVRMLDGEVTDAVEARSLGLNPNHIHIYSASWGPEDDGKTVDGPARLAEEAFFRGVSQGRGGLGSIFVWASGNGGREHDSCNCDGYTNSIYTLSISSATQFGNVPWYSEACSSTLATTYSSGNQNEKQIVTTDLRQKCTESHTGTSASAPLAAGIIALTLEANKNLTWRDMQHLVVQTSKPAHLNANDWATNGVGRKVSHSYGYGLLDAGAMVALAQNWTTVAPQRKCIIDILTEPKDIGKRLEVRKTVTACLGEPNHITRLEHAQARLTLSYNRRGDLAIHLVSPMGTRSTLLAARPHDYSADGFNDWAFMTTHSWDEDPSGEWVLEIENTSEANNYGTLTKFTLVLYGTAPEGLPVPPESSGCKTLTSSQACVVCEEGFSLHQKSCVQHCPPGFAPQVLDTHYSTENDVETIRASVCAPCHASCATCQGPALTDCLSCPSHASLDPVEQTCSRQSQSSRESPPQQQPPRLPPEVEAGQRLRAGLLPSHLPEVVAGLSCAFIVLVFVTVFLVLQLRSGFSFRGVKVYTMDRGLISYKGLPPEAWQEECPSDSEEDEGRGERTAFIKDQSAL

Row | Sequence | furin cleavage Z-score (7.5 min) | furin cleavage Z-score (15 min) | furin cleavage Z-score (30 min)
1 | CARGRRSPHTAGNASASA [FS-3252] | 7.13 (active) | 8.09 (active) | 6.93 (active)
2 | CARGRKSPSKAGNASASA [FS-2673] | -0.571 (inactive) | -0.51 (inactive) | -0.0739 (inactive)
3 | CAGPGRPYRAAGNASASA [FS-784] | -0.745 (inactive) | 0.68 (inactive) | 0.71 (inactive)
4 | CARGRRDFPEAGNASASA [FS-2021] | 1.74 | 3.62 (active) | 3.22
5 | CAGPSRQNRGAGNASASA [FS-1330] | -0.197 (inactive) | -0.893 (inactive) | -0.697 (inactive)
6 | CAGARRSRRAAGNASASA [FS-422] | 7.16 (active) | 6.59 (active) | 5.19 (active)
7 | CAGVSRSCRAAGNASASA [FS-1005] | 3.78 (active) | 4.22 (active) | 5.16 (active)
8 | CAGARRSVIGAGNASASA [FS-1983] | -0.924 (inactive) | 0.507 (inactive) | -0.671 (inactive)
9 | CARGRRKTGEAGNASASA [FS-3251] | -0.45 (inactive) | -1.86 (inactive) | 0.0435 (inactive)
10 | CAMEECSQHIAGNASASA [HC1764] | -0.598 (inactive) | 0.0833 (inactive) | 0.396 (inactive)
11 | CAMRSPVFTDAGNASASA [HC763] | 0.639 (inactive) | -0.615 (inactive) | -0.411 (inactive)
12 | CAFDVVCCSMAGNASASA [HC2107] | -0.364 (inactive) | 0.607 (inactive) | -0.057 (inactive)
13 | CAGERPSGMFAGNASASA [HC913] | 1.14 | -1.35 (inactive) | -0.577 (inactive)
14 | CATTPCSLSWAGNASASA [HC1885] | 1.37 | 1.04 | 0.14 (inactive)
15 | CARPIRSRRAAGNASASA [FS-1563] | 11.5 (active) | 11.2 (active) | 9.54 (active)
16 | CARGRRQPIPAGNASASA [HC190] | 0.155 (inactive) | -0.409 (inactive) | -0.134 (inactive)
17 | CARGRRQKQNAGNASASA [FS-2418] | 0.749 (inactive) | 0.513 (inactive) | 0.917 (inactive)
18 | CARGRRGMKDAGNASASA [FS-2394] | 0.884 (inactive) | 1.5 | 2.14
19 | CARGRRSRRAAGNASASA [FS-1062] | 5.6 (active) | 4.73 (active) | 4.94 (active)
20 | CARGRRSHDPAGNASASA [FS-2674] | 0.899 (inactive) | 3.42 | 3.55 (active)
21 | CACPAGHAVGAGNASASA [HC746] | -0.805 (inactive) | -1.77 (inactive) | 0.00889 (inactive)
22 | CAPLGNWFGCAGNASASA [HC433] | 1.65 | 0.567 (inactive) | 1.54
23 | CAVKSRLKRLAGNASASA [FS-890] | 9.42 (active) | 12 (active) | 9.55 (active)
24 | CAIKSLTERLAGNASASA [HC1497] | -0.222 (inactive) | -0.416 (inactive) | -0.246 (inactive)
25 | CAHSSRLKRLAGNASASA [FS-1011] | 6.44 (active) | 7.96 (active) | 7.66 (active)
26 | CADGMEECSQAGNASASA [HC1816] | -0.375 (inactive) | 0.927 (inactive) | 0.477 (inactive)
27 | CAMSECSQHLAGNASASA [HC1697] | 0.222 (inactive) | 0.351 (inactive) | 1.22
